Potency and outcome data for six compounds are collected here from PubChem BioAssay (NCATS).

Inconclusive results are not listed. Values without a mark were called inactive. Activity calls are given as the source filed them. Calls follow the shape of the dose curve; as a rule, active = well fitted curve in the direction sought with a large enough effect; inconclusive = small, poorly fitted or top-dose-only effect, or another doubt; inactive = no such curve, though single readings can be large; an effect the other way counts as inactive or inconclusive.

Assay [1] in a line: U-118MG Cancer Cell Toxicity qHTS against the NCATS CANVASS Library (AID 1347351). Also: series mostly up to about 38 µM. The gist of the method:
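Viability read-out: CellTiter-Glo luminescence after 72 h compound exposure at 37 °C/5% CO2. Cells plated at 1000/well, 4 h pre-incubation; 11-point titration. Bortezomib served as control.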
In general terms: In qHTS, concentration-response curves come from the screen itself.

The nature of assay [2]: HPAF-II 24hr Apoptosis Induction qHTS against the NCATS CANVASS Library (AID 1347356). The gist of the method: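 Luminescent caspase-3/7 signal (DEVD substrate, Caspase-Glo) served as read-out, taken 15 min after reagent addition to HPAF-II cells exposed 24 h to compounds.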
Assay [3] can be described thus: HEK293 18hr Apoptosis Induction qHTS against the NCATS CANVASS Library (AID 1347357). Put shortly: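 Caspase-3/7 luminescence (DEVD substrate, Caspase-Glo) after 18 h compound exposure of HEK293 cells, 500 cells/well; 11-point series; doxorubicin titration as control.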
Assay [4] can be described thus: HPAF-II 18hr Apoptosis Induction qHTS against the NCATS CANVASS Library (AID 1347360). Put shortly:
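Caspase-Glo 3/7 luminescence (DEVD substrate) after 15 min RT; HPAF-II, 500 cells/well, 18 h compound exposure at 37 degrees C, qHTS series; doxorubicin control 0.1nM - 4uM.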

A short description of assay [5]: HEK293 12hr Apoptosis Induction qHTS against the NCATS CANVASS Library (AID 1347361). Put shortly:
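500 HEK293 cells/well; cpds pin-transferred, 11-pt conc series; 12 h, 37 degrees C/5% CO2; Caspase-Glo 3/7 added, 15 min RT dark; luminescence.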

Assay [6] can be described thus: KB-3-1 Cancer Cell Toxicity qHTS against the NCATS CANVASS Library (AID 1347366). Also: nearly all actives have a fitted effect of over 75% in size. Put shortly: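 500 KB-3-1 cells/well; compounds pin-transferred, 11-pnt series; 72 hr, 37C/5% CO2; CellTiter-Glo, 10 min RT; luminescence read-out.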
A short description of assay [7]: qHTS for ATAD5 Antagonist screened against the NCATS CANVASS Library (AID 1347370). Also: nearly all actives have a fitted effect of over 65% in size. Also: potency is read from the fitted curve at half-maximal effect. Put shortly: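 HEK293T cells with stably integrated ATAD5-luciferase reporter, 2000/well, 5 h attachment; compounds plus 10 µM 5-fluorouridine, 16 h at 37 °C. Luciferase luminescence read, with CellTiter-Fluor viability read first.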
A short description of assay [8]: J3T Cancer Cell Toxicity qHTS against the NCATS CANVASS Library (AID 1347371). The gist of the method:
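Cells plated at 500 per well, compounds pin-transferred, plates incubated 72 hr at 37C, then CellTiterGlo added and luminescence read to measure ATP content.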

The target of assay [9] is Nuclear receptor subfamily 1 group I member 3 (Homo sapiens) (UniProt Q14994). The experiment in a line: qHTS for Constitutive Androstane Receptor (CAR) Antagonist screened against the NCATS CANVASS Library (AID 1347372).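 Also: cells stimulated with 50 nM CITCO agonist so inhibition reflects antagonism; series mostly up to about 46 µM.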 The gist of the method: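 HepG2 cells stably carrying hCAR and a CYP2B6-2.2kb luciferase reporter were exposed to compounds plus 50 nM CITCO for 24hr at 37C. CAR activity was read by ONE-Glo luminescence, with viability measured first by CellTiter-Fluor.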

For assay [10] the target is unchanged. Put plainly: qHTS for Constitutive Androstane Receptor (CAR) Agonist screened against the NCATS CANVASS Library (AID 1347373).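 Also: every well also contained 1.5 µM PK11195 alongside the test compound.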 Also: potency is read from the fitted curve at half-maximal effect. Put shortly: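 HepG2-hCAR-CYP2B6 cells, 2500/well, attached 4hr; cpd + PK11195 1.5uM final; 24hr 37C 5% CO2. CellTiter-Fluor viability read, then ONE-Glo luminescence for CAR activation.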
A short description of assay [11]: 10-beta competent E. coli microbial cell viability qHTS against the NCATS CANVASS Library (AID 1347376). Also: series mostly up to about 46 µM. Put shortly:
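E. coli 10-beta, 0.2 OD; cpds 11-pt; o/n 37C, 5% CO2; BacTiter-Glo 20 min RT; luminescence (ATP) = viable cells. Daunomycin ctrl.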

Assay [12] in a line: qHTS for H2AX Agonists against the NCATS CANVASS Library (AID 1347378). The gist of the method: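 TR-FRET readout (ex 320 nm, em 665/620 nm ratio) of phospho-H2AX (S139) in CHO-K1 lysates. Cells treated 3 hr at 37C with compound titration, 0.76% DMSO; lysis 30 min, antibody detection 24 hr at RT.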
A short description of assay [13]: Cytotoxicity qHTS for assessment of Hepg2 cells membrane integrity screened against the NCATS CANVASS Library (AID 1347387). Put shortly: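 qHTS, 11-pt conc. series, 0.59 nM - 46 uM final; HepG2 2000 cells/well, overnight attachment; 5 hr compound exposure 37C/5% CO2; CytoTox-ONE, 10 min RT; fluorescence ex560/em590 = LDH from damaged membranes.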
Assay [14] is described as follows: Viability qHTS for inhibitors of the SERCaMP assay screened against the NCATS CANVASS Library (AID 1347400). Also: series mostly up to about 92 µM; nearly all actives have a fitted effect of over 70% in size. The gist of the method: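 SH-SY5Y SERCaMP MJH297 cells, 1000/well; 4 h settle, 37C/5% CO2; pin-transferred cpds; 48 h; CellTiter-Glo lum. Pos ctrl bortezomib 0.0001 - 4.6 uM.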
Assay [15] in a line: Redox Reaction Profiling qHTS: Assay Interference Panel against the NCATS CANVASS Library (AID 1347401). The gist of the method: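 Resazurin (5 uM) conversion to resorufin measured with 200 uM DTT in 50 mM HEPES pH 7.3, 50 mM NaCl. Compounds tested in 11-point qHTS series. Fluorescence (ex 525/em 598 nm) read before and after 15 min dark incubation.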
Assay [16] is described as follows: qHTS for Inflammasome Signaling Inhibitors: IL-1-beta AlphaLISA screen against the NCATS CANVASS Library (AID 1347379).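 Also: human THP-1 cells primed with LPS then triggered with ATP.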 Put shortly: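 THP-1 cells pretreated 1 hr with compound (up to 57.5 uM final), then stimulated with LPS (250 ng/mL final) and ATP (1.25 mM final). Secreted IL-1B measured by AlphaLISA after 16 hr; glyburide as positive control.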
Assay [17] in a line: Secretion counterscreen for inhibitors of the SERCaMP assay screened against the NCATS CANVASS Library (AID 1347390).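 Also: light from luciferase secreted into medium read as a measure of general secretion; series mostly up to about 77 µM.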 Put shortly: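 Luminescence from constitutively secreted GLuc in SH-SY5Y-GLuc STOP cells, read after coelenterazine addition, served as read-out. Compounds tested 0.001 - 77 uM for 20 h at 37C; Brefeldin A as positive control.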
Assay [18] in a line: Vero-766 cells viability qHTS against the NCATS CANVASS Library: Counterscreen for Zika virus inhibition assay (AID 1347394). Also: nearly all actives have a fitted effect of over 60% in size. Also: potency is read from the fitted curve at half-maximal effect. Put shortly: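 CellTiter-Glo luminescence, lower signal indicating cytotoxicity. Vero 766 cells without Zika virus, 1000 cells/well, plated overnight, then treated 72 h at 37C across an 11-point series.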
Assay [19] concerns NAD(P)H diaphorase (Clostridium kluyveri). Put plainly: Diaphorse counterscreen qHTS: Assay Interference Panel against the NCATS CANVASS Library (AID 1347362). Also: potency is read from the fitted curve at half-maximal effect. Put shortly:
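Clostridium kluyveri diaphorase in PBS with 0.01% Tween-20 was preincubated 15 min at room temperature in the dark with compounds (11-point series). Resorufin fluorescence (ex 525/20, em 598/25) was read 5 min after adding resazurin/NADH.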
On the technique in general: The purpose of a counterscreen is to sort out artefacts and off-target activity.

Assay [20] in a line: MCF7 Cancer Cell Toxicity qHTS against the NCATS CANVASS Library (AID 1347369). The gist of the method: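 Luminescent ATP signal (CellTiterGlo) served as the cytotoxicity read-out after MCF7 breast cancer cells had been incubated 72 hr at 37C with natural products in an 11-point titration.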

Chain of Nuclear receptor subfamily 1 group I member 3 (Homo sapiens) (Q14994 whole entry, looked up): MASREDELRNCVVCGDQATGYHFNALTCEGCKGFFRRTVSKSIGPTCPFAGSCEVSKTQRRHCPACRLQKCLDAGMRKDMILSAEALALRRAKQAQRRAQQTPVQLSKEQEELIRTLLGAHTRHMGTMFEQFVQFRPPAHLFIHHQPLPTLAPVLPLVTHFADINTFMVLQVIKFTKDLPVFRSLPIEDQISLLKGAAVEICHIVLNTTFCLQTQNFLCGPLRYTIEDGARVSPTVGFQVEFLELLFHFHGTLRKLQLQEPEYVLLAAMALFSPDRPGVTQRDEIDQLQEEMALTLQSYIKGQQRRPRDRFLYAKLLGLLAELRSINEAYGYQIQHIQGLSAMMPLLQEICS

On to `C/C=C/C1C=CC2CC(C)CC(C)C2C1C(=O)CC(=O)NC(CO)C/C=C/CCCCC` (stereo unspecified), for which the Potency result in assay [1], in assay [3], in [4], in [6], in assay [8] and in assay [9] was “inactive” throughout. Also, the Potency entry in [10], in assay [12], in [14] and in assay [15] was “inactive” each time. Also, the call in assay [2], in assay [5], in assay [11] and in assay [13] was inactive. In addition, the Potency in assay [7] is 23.4 µM (active).
For the compound `C/C=C(/C)c1c(Cl)c(OC)c(C)c2c1Oc1c(Cl)c(O)c(Cl)c(C)c1C(=O)O2`, the Potency result in assay [1], in [3], in assay [4], in assay [6], in assay [9] and in [10] was “inactive” each time. Moreover, the Potency entry in [12], in assay [16], in assay [17], in assay [14] and in assay [15] was “inactive” in each case. Further, the result in assay [2], in [5], in [11] and in [13] was inactive. Further, the Potency in assay [18] was 3.71 µM (active).
As to `CC[C@H]1[C@H](C)[C@H](c2cc(OC)c(OC)cc2OC)[C@@H](C)[C@H](c2cc(OC)c(OC)cc2OC)[C@@]12C=C(OC)C(=O)C=C2OC`, the compound was classed as inactive in [2], in assay [11] and in assay [13]. In addition, the Potency entry in assay [4], in assay [20], in assay [8], in assay [9], in assay [10] and in assay [12] was “inactive” each time. The Potency result in assay [17], in [18] and in [15] was “inactive” in each case. Also, in [19], the Potency was 21.6 µM (active).
On to `CC(C)C[C@@H]1c2c(O)c(C=O)c(O)c(C=O)c2O[C@]2(C)C=C[C@@H](C(C)C)C[C@H]12`, for which the Potency entry in assay [1], in assay [3], in [4], in assay [19], in assay [6] and in assay [20] was “inactive” throughout. For the same compound, the Potency entry in [8], in assay [9], in assay [10], in assay [12], in [16] and in [17] was “inactive” throughout. The Potency result in assay [18] and in [14] was “inactive” throughout. The result in assay [2], in assay [5], in assay [11] and in assay [13] was inactive.
Turning to `O=C1CC2OCC=C3CN4C5CC3C2[C@@H]2N1c1ccccc1[C@]52C[C@@H]4C1=C[C@H]2C3CC4N(CC[C@@]45c4ccccc4N(C1=O)[C@@H]25)C/C3=C/CO` (stereo partly specified), the compound was called inactive in assay [2], in [5], in assay [11] and in assay [13]. Further, the Potency entry in assay [3], in assay [4], in assay [19], in assay [20], in assay [9] and in [12] was “inactive” throughout. Also, the Potency entry in assay [17], in assay [18] and in assay [15] was “inactive” in each case. In addition, the Potency is 11.7 µM (active) in [10] and 24.3 µM (active) in [16].
As to `C[C@H]1C=C[C@H]2CCCC[C@@H]2[C@H]1C(=O)[C@H]1CC2=C(C(=O)O)CCN2C1=O`, the Potency entry in assay [1], in assay [3], in [4], in assay [19], in [6] and in [20] was “inactive” in each case. In addition, the Potency result in assay [7], in assay [8], in assay [9], in assay [10], in assay [12] and in [16] was “inactive” throughout. Moreover, the Potency result in assay [17], in assay [18] and in assay [15] was “inactive” in each case. Besides, the call in [2], in assay [5], in assay [11] and in [13] was inactive.
